A selection: hits, their analogues and other compounds. The true share with any hit is near 8.1%.
KB-V1 MDR tox = kills drug-selected multidrug resistant KB-V1 cells. AID 1347076. KB-V1 MDR cells viability, CellTiter-Glo, 72 h. Potency, µM (top dose mostly 46.1 µM), actives largely listed as cytotoxic. hit rate 3.4% among 400,000; further: on the % scale 0 is the no-effect control and ±100 the full control effect; nearly all actives have a fitted effect of over 60% in size
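Drug-selected KB-V1 cells, grown in DMEM lacking phenol red with 10% FBS, receive compound titrations; after three days at 37 degrees C, surviving cell ATP is quantified by CellTiter-Glo luminescence and responses normalized and curve-fitted.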
ELG1 repair inh = ELG1-dependent DNA repair inhibition; hit rate 2.3% among 330,000; Potency, µM (series often up to 46.1 µM), for inactives: at the top dose activity change, negative = inhibition, actives largely listed as inhibitors; HEK293T ELG1-luciferase reporter, luminescence, 16 h; DNA damage induced by 5-fluorouridine; AID 504467; further: on the % scale 0 is the no-effect control and ±100 the full control effect; nearly all actives have a fitted effect of over 55% in size
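DMSO vehicle served as the neutral condition. Each well held 2,000 cells given 5-fluorouridine plus compound; after 16 hr at 37 °C/5% CO2, ONE-Glo was added and luciferase measured 30 min later.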
KB-3-1 tox = kills parental KB-3-1 adenocarcinoma cells | KB-3-1 viability, CellTiter-Glo ATP luminescence, 72 h | Potency, µM (highest dose often 46.1 µM), hits mostly cytotoxic | hit rate 1.4% among 400,000 | AID 1347075; further: on the % scale 0 is the no-effect control and ±100 the full control effect; nearly all actives have a fitted effect of over 60% in size
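Luminescent ATP read-out (CellTiter-Glo) measures survival of drug-naive KB-3-1 cells after 72 h compound exposure at 37 °C. Titration series was screened from lowest to highest concentration, with DMSO vehicle plates as background controls.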
MCF10A rerep = DNA re-replication induction in MCF 10a cells | MCF 10A DNA re-replication, Hoechst nuclear intensity, 48 h | Potency, µM (highest dose often 46.1 µM), inactives show at the highest dose activity, positive = re-replication, actives largely listed as activators | hit rate 2.9% among 350,000 | AID 624296; further: % of control where 0% means no effect; nearly all actives have a fitted effect of over 50% in size
SW480 rerep = inducers of DNA re-replication in SW480 colon cancer cells; SW480 DNA re-replication, Hoechst DNA content imaging, 48 h; Potency, µM (series often up to 46.1 µM), for inactives: top-dose re-replication activation, usual class: activators; hit rate 1.8% among 340,000; AID 624297; further: % of control where 0% means no effect; nearly all actives have a fitted effect of over 55% in size
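Readout is total intensity of Hoechst-stained nuclei, excited at 405 nm and collected at 500-530 nm. Compound treatment lasted 48 hr at 37 C in 5% CO2 before staining.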
Numbers without * were called inactive; i = inactive; ? = inconclusive; . = no result shown; [ ] = remark or other dose. The call rests on the fitted dose curve; in most records, active means well fitted curve in the direction sought with a large enough effect; inconclusive means small, poorly fitted or top-dose-only effect, or another doubt; inactive means no such curve, though single readings can be large; an effect the other way counts as inactive or inconclusive. Potency means the concentration at half of the fitted maximal effect.

SMILES | KB-V1 MDR tox | ELG1 repair inh | KB-3-1 tox | MCF10A rerep | SW480 rerep
CNC(=O)/C(C#N)=C/c1c(N(Cc2ccccc2)Cc2ccccc2)nc2c(C)cccn2c1=O | 23.1µM* | 23.1µM* | 16.4µM* | ? | 0.2%
O=C(Nc1nc(-c2ccccc2)cs1)C1CCCCN1S(=O)(=O)c1ccccc1 (stereo not given) | ? | ? | i | 6.1% | -2.1%
COc1cc(OC)c(OC)cc1/C=C1\CCC(C2CCCC2)C1=O (stereo not given) | ? | 7.3µM* | i | ? | ?
CC(C)(C)OC(=O)[C@H](Cc1ccccc1)NC(=O)c1[nH]cnc1C(=O)N[C@@H](Cc1ccccc1)C(=O)OCc1ccccc1 | ? | -12.2% | ? | -29.2% | -10.7%[9.22 µM]
O=[N+]([O-])c1cccc2ccc(/C=C/c3ccc(Cl)cc3)nc12 | ? | ? | i | 2.1% | -7.3%
COc1ccc(CCNC(=O)Nc2ccc3c(c2)c(=O)n(C)n3Cc2ccc(F)cc2)cc1OC | i | . | i | . | .
Cc1ccc(C(=O)N2CCN(c3cccc(C)c3C)CC2)o1 | ? | -11.6% | 16.4µM* | ? | 8.2%
Cc1cccc(CN2C(=O)c3ccccc3S(=O)(=O)c3ccc(C(=O)N4CCCC4)cc32)c1 | i | . | i | . | .
Cc1ccc(-c2noc(-c3ccccc3NC(=O)C3CC(=O)N(c4ccccc4C)C3)n2)cc1 (stereo not given) | i | . | i | . | .
COc1cc(-c2cc3nc(NCCOc4ccccc4)ccn3n2)cc(OC)c1OC | 16.4µM* | . | ? | . | .
COc1ccc(N(CC(=O)Nc2ccc(Cc3ccncc3)cc2)S(=O)(=O)c2ccccc2)cc1 | ? | -29.8% | ? | ? | 3.4%
O=Cc1cc2c(cc1[B-](F)(F)F)OCO2 | i | . | i | -52.3% | 16.4µM*
Cn1c(=O)c2c(nc(NCc3ccco3)n2C/C=C/c2ccccc2)n(C)c1=O | 3.26µM* | 4.61µM* | i | ? | ?
O=C(CCCc1nc2ccccc2s1)NCc1ccccc1 | 23.1µM* | ? | i | 1.3% | -5.6%
CCNC(=O)C1(C)CCN(C(=O)C(c2ccccc2)c2ccccc2)C1 (stereo not given) | i | . | i | . | .
COc1ccccc1CN(C(=O)CCl)C(C(=O)NC1CCCCC1)c1ccncc1 (stereo not given) | i | 7.0% | i | -0.1% | -4.4%
COc1cc(OC)c(NC(=O)Cn2c(=O)oc3cc(S(=O)(=O)N4CCCC4)ccc32)cc1Cl | i | . | i | . | .
Cc1nn(C)c(Oc2cccc(Cl)c2)c1C(=O)Nc1ccc(F)cc1 | 14.6µM* | 11.7% | i | 2.3% | -7.1%
Cc1ccc(Cn2ncc3c(N4CCN(Cc5ccc(Cl)cc5)CC4)ncnc32)cc1 | 2.59µM* | 5.8µM* | ? | ? | 11.1%
O=[N+]([O-])c1ccc(/C=C/c2nc3ccc([N+](=O)[O-])cc3[nH]2)cc1 | 3.66µM* | -10.7% | i | -0.7% | -4.1%
Nc1ncnc(Sc2ncccn2)c1[N+](=O)[O-] | ? | ? | 3.66µM* | ? | ?
CCOc1ccccc1OCC(=O)Nc1ccc(S(=O)(=O)Nc2nc(C)cc(C)n2)cc1 | 18.4µM* | -8.8% | i | 15.9% | -5.7%
CC(=O)NC1C(=O)N(CCc2ccccc2)c2ccc(Br)cc21 (stereo not given) | 5.8µM* | -2.6% | i | 26.7% | 2.1%
Cc1cccc2cc(C#N)c(SCC(=O)Nc3ccccc3N3CCOCC3)nc12 | i | ? | i | 9.9% | 9.1%
COc1ccc(N2CCN(C(=O)c3ccc(CNS(=O)(=O)c4cccc(OC)c4)cc3)CC2)cc1 | ? | -14.2% | ? | 8.1% | ?
COc1ccc(CN2CSC(=S)N(Cc3ccccc3)C2)cc1 | i | -2.8% | i | ? | ?
O=C(CNCc1ccccn1)Nc1ccc([N+](=O)[O-])cc1C(=O)Nc1ccccc1F | ? | 23.1µM* | i | 1.3% | -4.2%
Cc1nn(Cc2ccccc2Cl)c2sc(C(=O)Nc3ccccc3N3CCOCC3)cc12 | ? | 23.1µM* | ? | 9.2µM* | 174.4%
N#C/C(=C/c1cn(-c2ccccc2)nc1-c1cccc(S(=O)(=O)N2CCCC2)c1)C(=O)NCc1ccco1 | i | ? | i | ? | -3.0%
O=S(=O)(c1ccc(N2CCCC2c2nc3ccccc3s2)nc1)N1CCOCC1 (stereo not given) | 8.2µM* | 18.0% | i | 3.9% | -1.2%
